Source: PubChem BioAssay AID1159580 (chemical genetic matrix, 2015)
Several values for one entry are separate records, joined by “and”; a condition that tells them apart may be missing. Identical values can stand only once. Among all 5,500 compounds or so, about 2,000 (36%) were called active. About 18% were inconclusive and are not listed. Rule as the data show it: active = normalized growth mostly below about 0.91 (no sharp cut-off); inconclusive = no clear call, values can overlap the other calls; inactive = mostly above about 0.92. The list shows a part of the results.

Assay: chemical genetic growth profiling, strain panel (AID 1159580);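 also: tested at 20 µM; growth read once vehicle control cultures reached saturation at 30 °C; 1 = growth at the plate median or of vehicle wells; lower values mean less growth of the strain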
Conditions: growth OD

Measured: normalized growth

Cc1cc(C(C)(C)C)cc(C)c1CC1=NCCN1
inactive: S. cerevisiae deletion strains, locus YJR075W, strain HOC1, stronger effect = lower value 1.02 | S. cerevisiae deletion strains, locus YKL009W, strain mrt4, stronger effect = lower value 1.03 | S. cerevisiae deletion strains, locus YKL068W, stronger effect = lower value 1 | S. cerevisiae deletion strains, locus YKL085W, strain MDH1 (second series), stronger effect = lower value 1.02 | S. cerevisiae deletion strains, locus YKL085W, strain MDH1, stronger effect = lower value 1.02 | S. cerevisiae deletion strains, locus YKL160W, strain elf1, stronger effect = lower value 1.01 | S. cerevisiae deletion strains, locus YKL190W, strain CNB1, stronger effect = lower value 1.02 | S. cerevisiae deletion strains, locus YKR001C, strain vps1, stronger effect = lower value 0.99 | S. cerevisiae deletion strains, locus YKR026C, strain gcn3, stronger effect = lower value 1.01 | S. cerevisiae deletion strains, locus YKR091W, strain srl3, stronger effect = lower value 0.996 | S. cerevisiae deletion strains, locus YLL001W, strain dnm1, stronger effect = lower value 1.03 | S. cerevisiae deletion strains, locus YLL026W, stronger effect = lower value 0.995 | S. cerevisiae deletion strains, locus YLL041C, strain sdh2, stronger effect = lower value 1 | S. cerevisiae deletion strains, locus YLR027C, strain aat2, stronger effect = lower value 1.01 | S. cerevisiae deletion strains, locus YLR039C, strain RIC1, stronger effect = lower value 0.992 | S. cerevisiae deletion strains, locus YLR058C, strain SHM2, stronger effect = lower value 1.02 | S. cerevisiae deletion strains, locus YLR102C, strain apc9, stronger effect = lower value 0.996 | S. cerevisiae deletion strains, locus YLR113W, strain HOG1, stronger effect = lower value 0.997 | S. cerevisiae deletion strains, locus YLR221C, strain rsa3, stronger effect = lower value 0.969 | S. cerevisiae deletion strains, locus YLR258W, strain gsy2, stronger effect = lower value 1 | S. cerevisiae deletion strains, locus YLR262C, strain YPT6 (second series), stronger effect = lower value 1.03 | S. cerevisiae deletion strains, locus YLR262C, strain YPT6, stronger effect = lower value 1.06 | S. cerevisiae deletion strains, locus YLR268W, strain sec22, stronger effect = lower value 0.983 | S. cerevisiae deletion strains, locus YLR320W, strain mms22, stronger effect = lower value 0.99 | S. cerevisiae deletion strains, locus YLR330W, strain CHS5, stronger effect = lower value 1.01 | S. cerevisiae deletion strains, locus YLR342W, strain FKS1 (second series), stronger effect = lower value 0.99 | S. cerevisiae deletion strains, locus YLR342W, strain FKS1, stronger effect = lower value 1 | S. cerevisiae deletion strains, locus YLR357W, strain rsc2, stronger effect = lower value 1 | S. cerevisiae deletion strains, locus YLR370C, strain arc18, stronger effect = lower value 1.01 | S. cerevisiae deletion strains, locus YLR371W, strain rom2, stronger effect = lower value 1 | S. cerevisiae deletion strains, locus YLR384C, strain iki3, stronger effect = lower value 1 | S. cerevisiae deletion strains, locus YLR418C, strain cdc73, stronger effect = lower value 0.995 | S. cerevisiae deletion strains, locus YML016C, strain PPZ1, stronger effect = lower value 1.01 | S. cerevisiae deletion strains, locus YML032C, strain rad52, stronger effect = lower value 0.994 | S. cerevisiae deletion strains, locus YML120C, strain ndi1, stronger effect = lower value 1.01 | S. cerevisiae deletion strains, locus YML124C, strain tub3, stronger effect = lower value 0.996 | S. cerevisiae deletion strains, locus YMR058W, strain fet3, stronger effect = lower value 1.01 | S. cerevisiae deletion strains, locus YMR078C, strain ctf18, stronger effect = lower value 0.991 | S. cerevisiae deletion strains, locus YMR125W, strain sto1, stronger effect = lower value 0.981 | S. cerevisiae deletion strains, locus YMR129W, stronger effect = lower value 1 | S. cerevisiae deletion strains, locus YMR205C, strain PFK2, stronger effect = lower value 1.02 | S. cerevisiae deletion strains, locus YMR223W, strain ubp8, stronger effect = lower value 1 | S. cerevisiae deletion strains, locus YMR231W, strain pep5, stronger effect = lower value 1 | S. cerevisiae deletion strains, locus YMR263W, strain SAP30, stronger effect = lower value 1.02 | S. cerevisiae deletion strains, locus YMR307W, strain GAS1, stronger effect = lower value 1.02 and 0.994 | S. cerevisiae deletion strains, locus YNL067W, strain RPL9B, stronger effect = lower value 1.02 | S. cerevisiae deletion strains, locus YNL071W, strain lat1, stronger effect = lower value 0.998 | S. cerevisiae deletion strains, locus YNL128W, strain TEP1, stronger effect = lower value 1.03 and 0.994 | S. cerevisiae deletion strains, locus YNL153C, strain GIM3, stronger effect = lower value 1 and 0.97 | S. cerevisiae deletion strains, locus YNL175C, strain NOP13, stronger effect = lower value 1.02 | S. cerevisiae deletion strains, locus YNL183C, strain NPR1, stronger effect = lower value 0.96 | S. cerevisiae deletion strains, locus YNL197C, strain WHI3, stronger effect = lower value 1.01 | S. cerevisiae deletion strains, locus YNL209W, strain ssb2, stronger effect = lower value 0.998 | S. cerevisiae deletion strains, locus YNL224C, strain SQS1, stronger effect = lower value 0.987 | S. cerevisiae deletion strains, locus YNL233W, strain BNI4, stronger effect = lower value 1.02 | S. cerevisiae deletion strains, locus YNL248C, strain rpa49, stronger effect = lower value 0.948 | S. cerevisiae deletion strains, locus YNL250W, strain rad50, stronger effect = lower value 1.01 | S. cerevisiae deletion strains, locus YNL271C, strain bni1, stronger effect = lower value 0.986 | S. cerevisiae deletion strains, locus YNL298W, strain CLA4, stronger effect = lower value 0.992 | S. cerevisiae deletion strains, locus YNL307C, strain MCK1, stronger effect = lower value 1.01 | S. cerevisiae deletion strains, locus YNL322C, strain KRE1 (second series), stronger effect = lower value 1.01 | S. cerevisiae deletion strains, locus YNL322C, strain KRE1, stronger effect = lower value 1.02 | S. cerevisiae deletion strains, locus YNR049C, strain mso1, stronger effect = lower value 0.998 | S. cerevisiae deletion strains, locus YNR052C, strain pop2, stronger effect = lower value 0.997 | S. cerevisiae deletion strains, locus YOL006C, strain TOP1, stronger effect = lower value 0.984 | S. cerevisiae deletion strains, locus YOL012C, strain htz1 1.06 | S. cerevisiae deletion strains, locus YOL147C, strain pex11, stronger effect = lower value 0.998 | S. cerevisiae deletion strains, locus YOR001W, strain rrp6, stronger effect = lower value 1.02 | S. cerevisiae deletion strains, locus YOR061W, strain CKA2, stronger effect = lower value 1.01 | S. cerevisiae deletion strains, locus YOR069W, strain VPS5, stronger effect = lower value 1.02 | S. cerevisiae deletion strains, locus YOR070C, strain gyp1, stronger effect = lower value 0.992 | S. cerevisiae deletion strains, locus YOR080W, strain dia2, stronger effect = lower value 1.01 | S. cerevisiae deletion strains, locus YOR083W, strain WHI5 (second series), stronger effect = lower value 0.992 | S. cerevisiae deletion strains, locus YOR083W, strain WHI5, stronger effect = lower value 0.99 | S. cerevisiae deletion strains, locus YOR106W, strain vam3, stronger effect = lower value 1.03 | S. cerevisiae deletion strains, locus YOR136W, strain idh2, stronger effect = lower value 0.997 | S. cerevisiae deletion strains, locus YOR144C, strain elg1, stronger effect = lower value 1 | S. cerevisiae deletion strains, locus YOR184W, strain ser1, stronger effect = lower value 1 | S. cerevisiae deletion strains, locus YOR231W, strain MKK1, stronger effect = lower value 1 | S. cerevisiae deletion strains, locus YOR265W, strain rbl2, stronger effect = lower value 1 | S. cerevisiae deletion strains, locus YOR270C, strain vph1, stronger effect = lower value 1 | S. cerevisiae deletion strains, locus YOR290C, strain snf2, stronger effect = lower value 0.975 | S. cerevisiae deletion strains, locus YOR316C, strain cot1, stronger effect = lower value 0.997 | S. cerevisiae deletion strains, locus YPL051W, strain arl3, stronger effect = lower value 1.01 | S. cerevisiae deletion strains, locus YPL055C, strain LGE1, stronger effect = lower value 1.04 | S. cerevisiae deletion strains, locus YPL078C, strain atp4, stronger effect = lower value 1.03 | S. cerevisiae deletion strains, locus YPL106C, strain sse1, stronger effect = lower value 0.996 | S. cerevisiae deletion strains, locus YPL240C, strain hsp82, stronger effect = lower value 0.991 | S. cerevisiae deletion strains, locus YPL241C, strain CIN2, stronger effect = lower value 1.01 and 1 | S. cerevisiae deletion strains, locus YPL256C, strain CLN2, stronger effect = lower value 0.949 | S. cerevisiae deletion strains, locus YPR119W, strain clb2, stronger effect = lower value 0.995 | S. cerevisiae deletion strains, locus YPR141C, strain kar3, stronger effect = lower value 1.01 | S. cerevisiae deletion strains, locus YPR163C, strain tif3, stronger effect = lower value 1 | S. cerevisiae deletion strains, locus YPR167C, strain met16, stronger effect = lower value 0.997 | S. cerevisiae deletion strains, strain wtn01, stronger effect = lower value 0.994 | S. cerevisiae strains, strain wild type, stronger effect = lower value 1.01
